Laboratory results: the supplement of paper PMC11732987, “Enantioselective OTUD7B fragment discovery through chemoproteomics screening and high-throughput optimisation” (Communications Chemistry, 2025)
Unmarked numbers belong to inactive results.

How the values were obtained:
Test in all cases: log2 ratio of Biotin-Ahx-Ub-VS probe labelling (fragment/DMSO); higher = less target engagement (more negative = stronger competition), active = hit call of the paper (q ≤ 0.05, log2 ratio ≤ -1)
Conditions in all cases: compound concentration: 200 uM; treatment time: 3 h
USP19 = molecular target: T1, USP19 (UniProt O94966)
T1 sequence (whole entry): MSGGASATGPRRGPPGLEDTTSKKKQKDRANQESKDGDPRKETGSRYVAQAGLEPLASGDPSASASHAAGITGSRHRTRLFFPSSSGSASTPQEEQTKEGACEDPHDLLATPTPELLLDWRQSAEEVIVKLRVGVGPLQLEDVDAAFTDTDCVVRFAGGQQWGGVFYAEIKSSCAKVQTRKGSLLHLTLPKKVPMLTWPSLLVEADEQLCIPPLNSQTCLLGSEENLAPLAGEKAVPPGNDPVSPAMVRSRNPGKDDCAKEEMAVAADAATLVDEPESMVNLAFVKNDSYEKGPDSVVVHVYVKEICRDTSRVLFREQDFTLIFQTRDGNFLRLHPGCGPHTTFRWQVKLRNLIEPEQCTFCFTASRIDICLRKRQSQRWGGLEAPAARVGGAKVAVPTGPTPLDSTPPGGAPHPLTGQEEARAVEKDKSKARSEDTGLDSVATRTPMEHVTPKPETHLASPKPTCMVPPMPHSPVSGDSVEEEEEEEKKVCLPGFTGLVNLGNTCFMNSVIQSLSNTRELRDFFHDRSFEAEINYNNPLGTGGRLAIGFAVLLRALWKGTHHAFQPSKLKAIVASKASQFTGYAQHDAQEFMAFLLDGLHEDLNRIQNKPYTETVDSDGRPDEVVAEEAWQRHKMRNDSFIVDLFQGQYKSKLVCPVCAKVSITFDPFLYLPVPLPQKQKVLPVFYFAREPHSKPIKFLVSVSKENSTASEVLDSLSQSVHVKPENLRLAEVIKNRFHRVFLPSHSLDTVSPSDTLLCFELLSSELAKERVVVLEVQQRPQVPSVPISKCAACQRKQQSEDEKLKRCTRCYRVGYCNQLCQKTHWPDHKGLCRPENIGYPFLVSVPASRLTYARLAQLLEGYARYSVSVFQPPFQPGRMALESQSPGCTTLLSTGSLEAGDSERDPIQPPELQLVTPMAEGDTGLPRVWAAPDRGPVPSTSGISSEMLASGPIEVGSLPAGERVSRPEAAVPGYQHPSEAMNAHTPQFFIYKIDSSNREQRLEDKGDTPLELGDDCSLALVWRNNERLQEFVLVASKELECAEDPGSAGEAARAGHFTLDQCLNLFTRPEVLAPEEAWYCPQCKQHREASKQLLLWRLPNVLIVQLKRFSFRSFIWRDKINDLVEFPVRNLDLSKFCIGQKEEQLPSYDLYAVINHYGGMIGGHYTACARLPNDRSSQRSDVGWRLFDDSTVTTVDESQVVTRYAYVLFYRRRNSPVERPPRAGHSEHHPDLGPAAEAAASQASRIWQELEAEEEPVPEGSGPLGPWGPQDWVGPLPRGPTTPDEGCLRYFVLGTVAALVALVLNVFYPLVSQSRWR
In short: (§1)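 Each value is an average log2 ratio of fragment to vehicle, tested by unpaired t-test. The underlying Spectronaut label-free quantities were global-median-normalised, and only proteins with ≥2 unique peptides were included. Triplicate HEK293T lysate samples (495 µg) were exposed to fragment at 200 µM or vehicle for 3 h, then to Biotin-Ahx-Ub-VS at 0.5 µM final for 1 h, before NeutrAvidin enrichment of labelled DUBs, LysC and trypsin digestion, and diaPASEF LC-MS/MS.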

USP22 = molecular target: T2, USP22 (UniProt Q9UPT9)
T2 sequence (whole entry): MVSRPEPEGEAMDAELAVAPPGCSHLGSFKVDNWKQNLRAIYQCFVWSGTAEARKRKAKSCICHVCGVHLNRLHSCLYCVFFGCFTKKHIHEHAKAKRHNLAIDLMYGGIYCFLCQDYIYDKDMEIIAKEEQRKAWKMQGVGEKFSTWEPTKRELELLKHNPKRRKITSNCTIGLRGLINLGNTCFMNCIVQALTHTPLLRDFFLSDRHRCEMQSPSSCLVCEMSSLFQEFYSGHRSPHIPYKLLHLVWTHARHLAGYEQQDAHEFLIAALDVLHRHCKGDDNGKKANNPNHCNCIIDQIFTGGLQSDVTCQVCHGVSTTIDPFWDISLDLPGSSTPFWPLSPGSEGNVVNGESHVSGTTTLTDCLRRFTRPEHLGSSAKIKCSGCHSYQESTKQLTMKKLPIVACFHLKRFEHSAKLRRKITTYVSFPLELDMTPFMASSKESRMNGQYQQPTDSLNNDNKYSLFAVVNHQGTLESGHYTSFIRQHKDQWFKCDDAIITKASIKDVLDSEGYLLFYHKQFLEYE
In short: as §1

USP24 = USP24 (UniProt Q9UPU5)
Chain of USP24 (Q9UPU5 whole entry): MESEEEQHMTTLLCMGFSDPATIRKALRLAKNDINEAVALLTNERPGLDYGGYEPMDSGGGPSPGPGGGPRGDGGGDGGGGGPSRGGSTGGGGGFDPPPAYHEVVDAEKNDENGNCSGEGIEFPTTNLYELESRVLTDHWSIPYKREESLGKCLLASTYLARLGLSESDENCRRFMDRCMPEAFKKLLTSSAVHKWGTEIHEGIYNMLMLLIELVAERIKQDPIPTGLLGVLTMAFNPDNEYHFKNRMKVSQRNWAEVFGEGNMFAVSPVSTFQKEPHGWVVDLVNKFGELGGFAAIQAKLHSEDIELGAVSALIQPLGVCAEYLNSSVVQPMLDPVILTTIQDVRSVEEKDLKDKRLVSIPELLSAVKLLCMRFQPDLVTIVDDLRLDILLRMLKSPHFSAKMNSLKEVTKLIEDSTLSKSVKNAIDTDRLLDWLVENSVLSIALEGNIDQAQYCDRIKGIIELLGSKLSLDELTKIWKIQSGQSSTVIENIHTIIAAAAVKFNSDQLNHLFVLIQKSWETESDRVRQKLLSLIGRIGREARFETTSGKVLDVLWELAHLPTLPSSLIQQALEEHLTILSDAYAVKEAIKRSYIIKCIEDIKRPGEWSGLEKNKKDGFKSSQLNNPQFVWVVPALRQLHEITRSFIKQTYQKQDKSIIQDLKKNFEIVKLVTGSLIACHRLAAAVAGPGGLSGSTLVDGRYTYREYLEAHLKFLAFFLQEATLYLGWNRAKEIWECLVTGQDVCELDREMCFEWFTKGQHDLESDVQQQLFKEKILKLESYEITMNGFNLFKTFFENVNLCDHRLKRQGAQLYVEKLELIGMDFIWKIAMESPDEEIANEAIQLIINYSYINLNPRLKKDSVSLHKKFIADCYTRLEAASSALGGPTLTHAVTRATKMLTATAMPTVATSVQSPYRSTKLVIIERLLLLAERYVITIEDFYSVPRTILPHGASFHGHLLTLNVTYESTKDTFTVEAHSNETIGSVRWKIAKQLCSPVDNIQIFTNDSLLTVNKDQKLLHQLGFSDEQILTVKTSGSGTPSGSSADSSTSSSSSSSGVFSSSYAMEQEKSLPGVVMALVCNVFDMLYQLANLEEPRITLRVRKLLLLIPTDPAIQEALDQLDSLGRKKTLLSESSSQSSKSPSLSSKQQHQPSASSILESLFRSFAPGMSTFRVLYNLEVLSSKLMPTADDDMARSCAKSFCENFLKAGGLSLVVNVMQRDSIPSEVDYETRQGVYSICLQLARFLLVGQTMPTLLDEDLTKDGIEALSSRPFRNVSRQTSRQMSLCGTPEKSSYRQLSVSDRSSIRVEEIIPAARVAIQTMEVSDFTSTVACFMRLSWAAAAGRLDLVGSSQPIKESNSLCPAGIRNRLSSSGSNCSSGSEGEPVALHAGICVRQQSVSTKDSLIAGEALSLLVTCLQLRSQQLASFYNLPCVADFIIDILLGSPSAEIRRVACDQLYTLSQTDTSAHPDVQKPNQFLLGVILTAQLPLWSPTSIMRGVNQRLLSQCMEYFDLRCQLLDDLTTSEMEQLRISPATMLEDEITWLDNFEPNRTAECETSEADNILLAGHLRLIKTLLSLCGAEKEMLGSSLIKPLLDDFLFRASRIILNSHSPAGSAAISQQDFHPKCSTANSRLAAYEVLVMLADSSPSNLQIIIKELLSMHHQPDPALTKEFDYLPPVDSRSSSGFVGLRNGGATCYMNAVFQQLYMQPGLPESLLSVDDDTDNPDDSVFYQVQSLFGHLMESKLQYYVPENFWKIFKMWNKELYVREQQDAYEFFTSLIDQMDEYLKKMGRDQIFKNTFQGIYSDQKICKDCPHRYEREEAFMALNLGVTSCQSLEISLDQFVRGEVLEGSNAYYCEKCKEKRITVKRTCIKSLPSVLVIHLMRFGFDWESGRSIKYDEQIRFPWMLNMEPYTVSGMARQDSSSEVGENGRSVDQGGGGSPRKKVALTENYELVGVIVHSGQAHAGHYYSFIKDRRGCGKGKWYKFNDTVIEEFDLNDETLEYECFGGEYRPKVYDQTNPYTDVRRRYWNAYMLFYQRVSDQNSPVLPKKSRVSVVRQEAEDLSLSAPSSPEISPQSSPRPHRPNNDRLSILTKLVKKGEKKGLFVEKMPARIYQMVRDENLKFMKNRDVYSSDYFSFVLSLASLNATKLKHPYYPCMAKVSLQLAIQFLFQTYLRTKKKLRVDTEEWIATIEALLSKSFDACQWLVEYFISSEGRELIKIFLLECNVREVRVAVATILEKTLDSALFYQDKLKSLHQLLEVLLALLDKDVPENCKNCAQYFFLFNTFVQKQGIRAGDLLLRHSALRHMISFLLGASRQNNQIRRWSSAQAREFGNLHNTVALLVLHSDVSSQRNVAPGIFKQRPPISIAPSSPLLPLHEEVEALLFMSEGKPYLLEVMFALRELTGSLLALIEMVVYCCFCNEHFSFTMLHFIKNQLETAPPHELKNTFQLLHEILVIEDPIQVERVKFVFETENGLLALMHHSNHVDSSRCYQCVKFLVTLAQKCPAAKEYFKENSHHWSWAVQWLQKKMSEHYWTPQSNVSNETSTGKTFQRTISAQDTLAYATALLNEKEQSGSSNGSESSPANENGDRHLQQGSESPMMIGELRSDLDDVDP
In short: as §1

USP25 = molecular target: T3, USP25 (UniProt Q9UHP3)
T3 sequence (whole entry): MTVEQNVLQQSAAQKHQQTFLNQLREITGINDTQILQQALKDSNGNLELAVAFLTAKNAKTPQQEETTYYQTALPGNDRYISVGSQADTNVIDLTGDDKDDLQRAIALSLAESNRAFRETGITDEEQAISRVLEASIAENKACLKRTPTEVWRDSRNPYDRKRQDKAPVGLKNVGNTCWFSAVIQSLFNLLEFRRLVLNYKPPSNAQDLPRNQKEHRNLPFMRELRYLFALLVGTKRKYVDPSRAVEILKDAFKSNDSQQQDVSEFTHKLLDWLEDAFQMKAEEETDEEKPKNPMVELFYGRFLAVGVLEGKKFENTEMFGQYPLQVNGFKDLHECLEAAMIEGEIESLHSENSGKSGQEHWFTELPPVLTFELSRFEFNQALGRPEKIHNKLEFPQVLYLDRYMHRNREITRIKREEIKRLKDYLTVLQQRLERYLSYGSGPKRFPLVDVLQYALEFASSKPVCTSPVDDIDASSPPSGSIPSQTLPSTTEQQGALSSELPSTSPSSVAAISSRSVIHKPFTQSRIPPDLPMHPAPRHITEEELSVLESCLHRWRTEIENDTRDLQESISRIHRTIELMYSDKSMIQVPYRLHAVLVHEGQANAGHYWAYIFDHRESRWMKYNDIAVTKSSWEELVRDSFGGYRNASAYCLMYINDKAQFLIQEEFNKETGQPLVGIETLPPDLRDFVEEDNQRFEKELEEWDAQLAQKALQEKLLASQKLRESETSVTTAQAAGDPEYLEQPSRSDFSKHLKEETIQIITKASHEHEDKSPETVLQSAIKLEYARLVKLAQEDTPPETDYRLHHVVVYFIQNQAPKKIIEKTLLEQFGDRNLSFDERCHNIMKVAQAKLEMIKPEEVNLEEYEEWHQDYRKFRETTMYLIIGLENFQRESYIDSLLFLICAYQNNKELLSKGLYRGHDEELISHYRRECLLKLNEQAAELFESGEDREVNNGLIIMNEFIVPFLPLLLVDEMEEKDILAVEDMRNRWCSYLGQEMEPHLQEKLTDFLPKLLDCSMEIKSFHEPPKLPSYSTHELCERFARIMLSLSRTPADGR
In short: as §1

USP28 = molecular target: T4, USP28 (UniProt Q96RU2)
T4 sequence (whole entry): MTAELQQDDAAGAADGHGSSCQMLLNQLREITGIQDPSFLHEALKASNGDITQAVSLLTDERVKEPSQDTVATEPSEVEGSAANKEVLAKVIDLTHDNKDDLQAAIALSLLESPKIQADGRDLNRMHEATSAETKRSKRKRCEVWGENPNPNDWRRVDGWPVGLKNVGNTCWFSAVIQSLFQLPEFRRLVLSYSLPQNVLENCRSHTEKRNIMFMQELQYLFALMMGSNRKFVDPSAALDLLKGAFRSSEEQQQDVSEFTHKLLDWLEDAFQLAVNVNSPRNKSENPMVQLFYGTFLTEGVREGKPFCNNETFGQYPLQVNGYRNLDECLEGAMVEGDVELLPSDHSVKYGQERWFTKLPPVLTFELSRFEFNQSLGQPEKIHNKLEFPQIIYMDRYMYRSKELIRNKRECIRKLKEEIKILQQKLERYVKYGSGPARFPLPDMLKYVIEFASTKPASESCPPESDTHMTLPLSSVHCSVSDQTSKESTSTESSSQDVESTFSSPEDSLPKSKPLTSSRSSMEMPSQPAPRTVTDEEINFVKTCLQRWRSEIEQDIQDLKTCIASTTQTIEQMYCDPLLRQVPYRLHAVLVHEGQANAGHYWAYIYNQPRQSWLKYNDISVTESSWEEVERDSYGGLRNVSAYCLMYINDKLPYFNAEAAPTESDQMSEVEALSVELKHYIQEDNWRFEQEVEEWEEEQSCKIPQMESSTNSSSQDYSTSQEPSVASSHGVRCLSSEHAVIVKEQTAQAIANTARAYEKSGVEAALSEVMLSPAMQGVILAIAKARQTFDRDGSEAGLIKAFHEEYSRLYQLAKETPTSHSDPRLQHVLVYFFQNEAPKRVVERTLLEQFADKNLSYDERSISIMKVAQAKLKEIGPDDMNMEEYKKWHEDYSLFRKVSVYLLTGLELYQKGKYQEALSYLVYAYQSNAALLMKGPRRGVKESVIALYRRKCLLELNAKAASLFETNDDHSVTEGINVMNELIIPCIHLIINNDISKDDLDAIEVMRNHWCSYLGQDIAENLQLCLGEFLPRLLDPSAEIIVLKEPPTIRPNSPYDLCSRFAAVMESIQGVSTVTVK
In short: as §1

O=C(CCl)N1CCN(C(=O)N2CCCCC2)CC1
log2 ratio of Biotin-Ahx-Ub-VS probe labelling (USP19): -0.943
log2 ratio of Biotin-Ahx-Ub-VS probe labelling (USP22): -0.465
log2 ratio of Biotin-Ahx-Ub-VS probe labelling (USP24): -1.28 (active)
log2 ratio of Biotin-Ahx-Ub-VS probe labelling (USP25): -1.09 (active)
log2 ratio of Biotin-Ahx-Ub-VS probe labelling (USP28): -1.23 (active)
